Screen size: about 1,400 compounds; about 350 (25%) were called active. Not shown: some 2% with an inconclusive outcome. The rule behind the calls is not given here. These entries were drawn from the full list. Potency and affinity values are given separately.
Test: C. difficile growth inhibition, confirmation, 4-point retest (AID 1224921);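 note: plate controls were DMSO wells for no effect and levofloxacin 16 µg/mL wells for full effect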
Settings: Clostridioides difficile clinical isolate growth, OD600, 24 h, stronger effect = lower value; at 30 µM unless noted

Max activity, inactive:
CC(C)[C@@H](C)NC(=O)N(C)C[C@@H]1OCc2ccccc2-c2ccccc2C(=O)N([C@@H](C)CO)C[C@H]1C 34.8%
CO[C@H]1CN(C)C(=O)c2ccc(NC(=O)C3CC3)cc2OC[C@@H](C)N(Cc2cncnc2)C[C@@H]1C -5.55%
COc1ccc(-c2ccc3n(c2=O)C[C@H]2[C@H](CO)[C@@H](C(=O)N4CCOCC4)[C@@H]3N2C)cc1 -4.95%
CC(C)CC#Cc1ccc2c(c1)O[C@H](CN(C)Cc1ccncc1)[C@H](C)CN([C@H](C)CO)S2(=O)=O 19.2% [at 8 µM]
C[C@H]1CN([C@@H](C)CO)C(=O)c2cc(C#CCN(C)C)cnc2O[C@@H]1CN(C)Cc1ccc(C(=O)O)cc1 -11.6% [at 1.95 µM]
O=C(Nc1ccc(Cl)c(Cl)c1)N[C@@H]1CC[C@@H](CCn2cc(C3CCCCC3)nn2)O[C@@H]1CO 30.5% [at 0.5 µM]
COc1ccccc1CNC(=O)C[C@H]1C[C@@H]2c3cc(NC(=O)NC4CCCC4)ccc3O[C@@H]2[C@@H](CO)O1 12.1%
COc1cccc(C#Cc2ccc3c(c2)O[C@@H](CN(C)C)[C@H](C)CN([C@@H](C)CO)S3(=O)=O)c1 41.9%
COc1cccc(C#Cc2ccc3c(c2)O[C@H](CN(C)C)[C@H](C)CN([C@@H](C)CO)S3(=O)=O)c1 -8.62% [at 1.95 µM]
C[C@@H]1CN([C@H](C)CO)S(=O)(=O)c2ccc(C#Cc3ccc(F)cc3)cc2O[C@@H]1CN(C)S(C)(=O)=O -24% [at 1.95 µM]
C[C@H]1CN([C@@H](C)CO)S(=O)(=O)c2ccc(C#Cc3ccccc3F)cc2O[C@@H]1CN(C)C 20.5%
C[C@H](CO)N1C[C@H](C)[C@@H](CN(C)C)Oc2cc(C#Cc3ccc(F)cc3)ccc2S1(=O)=O 18.3%
COc1cccc(C#Cc2ccc3c(c2)O[C@H](CN(C)C)[C@@H](C)CN([C@H](C)CO)S3(=O)=O)c1 8.78%
CC(C)NC(=O)N(C)C[C@H]1Oc2cc(C#Cc3cccc(F)c3)ccc2S(=O)(=O)N([C@@H](C)CO)C[C@@H]1C 30.3%
C[C@@H]1CN([C@@H](C)CO)S(=O)(=O)c2ccc(C#Cc3cccc(F)c3)cc2O[C@@H]1CN(C)C 8.04%
CCCN1C[C@@H](C)[C@@H](OC)CN(C)C(=O)c2cc(NC(=O)CC)ccc2OC[C@@H]1C 8.06%
C[C@H](CO)N1C[C@H](C)[C@H](CN(C)C(=O)Nc2cccc(F)c2)Oc2cc(C#CC3(O)CCCC3)ccc2S1(=O)=O 50.2%
Cc1ccc(-c2ccc3c(c2)O[C@H](CN(C)Cc2cccnc2)[C@@H](C)CN([C@@H](C)CO)S3(=O)=O)cc1 36.5%
CO[C@H]1CN(C)C(=O)c2ccc(NC(=O)c3cccc(F)c3)cc2OC[C@H](C)N(C(C)=O)C[C@@H]1C -20.5%
COc1ccc(S(=O)(=O)N(C)C[C@@H]2Oc3ncc(-c4ccc(F)cc4)cc3C(=O)N([C@H](C)CO)C[C@@H]2C)cc1 -7.45%
C[C@H](C(=O)N(C)C[C@H]1OCc2ccccc2-c2ccccc2C(=O)N([C@@H](C)CO)C[C@@H]1C)c1ccccc1 -4.71% [at 0.5 µM]
C[C@@H]1CN([C@H](C)CO)C(=O)c2cc(C#CCN(C)C)cnc2O[C@H]1CN(C)Cc1ccccc1F 24.5%
NC(=O)[C@H]1[C@@H]2C(=O)O[C@@H](c3ccccc3)[C@@H](c3ccccc3)N2[C@@H](c2ccccc2OCCO)[C@]12C(=O)Nc1ccc(C#CC3(O)CCCCCC3)cc12 16.8% [at 8 µM]
COc1ccc(C#Cc2ccc3c(c2)[C@]2(C(=O)N3)[C@H](C(N)=O)[C@H]3C(=O)O[C@H](c4ccccc4)[C@H](c4ccccc4)N3[C@@H]2c2ccc(O)cc2)cc1 23.8%
CC(=O)N(C)C[C@@H]1Oc2ncc(C#Cc3ccc(F)cc3)cc2C(=O)N([C@H](C)CO)C[C@@H]1C 22.7%
C[C@H]1CN([C@@H](C)CO)C(=O)c2cc(NC(=O)Nc3cccc4ccccc34)ccc2O[C@@H]1CN(C)S(=O)(=O)c1ccccc1 37.2%
CO[C@H]1CN(C)C(=O)c2cc(NS(C)(=O)=O)ccc2OC[C@H](C)N(Cc2ccccn2)C[C@@H]1C 2.2%
CO[C@H](CN(C)Cc1cc(F)ccc1F)[C@@H](C)CN(C(=O)Nc1ccc(F)cc1)[C@@H](C)CO 21.5%
C/C=C/[C@@H](CCn1cc(CCO)nn1)[Si](C)(C)c1ccc(OC)cc1 -14.8% [at 0.5 µM]
C[C@H](NC(=O)N(C)C[C@@H]1OCc2ccccc2-c2c(n(C)c3ccccc23)C(=O)N([C@@H](C)CO)C[C@H]1C)c1ccccc1 26.5% [at 8 µM]
CN(C)CCCNC(=O)[C@H]1[C@H](CO)[C@H]2Cn3c(ccc(-c4cccc(F)c4)c3=O)[C@@H]1N2C -8.59%
CNC[C@H]1Oc2cc(-c3ccccc3F)ccc2S(=O)(=O)N([C@H](C)CO)C[C@@H]1C 14%
Cc1ccccc1-c1ccc2c(c1)O[C@@H](CN(C)Cc1ccncc1)[C@@H](C)CN([C@@H](C)CO)S2(=O)=O 40.4%
C/C=C/c1cnc2c(c1)C(=O)N([C@@H](C)CO)C[C@@H](C)[C@@H](CN(C)Cc1ccc(F)cc1)O2 19.7%
C[C@H](CO)N1C[C@H](C)[C@H](CN(C)Cc2ccc(C(=O)O)cc2)Oc2ncc(C#CCN(C)C)cc2C1=O -7.61% [at 8 µM]
CO[C@@H]1CN(C)C(=O)c2ccc(NC(=O)c3nc4ccccc4s3)cc2OC[C@H](C)N(Cc2cccnc2)C[C@@H]1C -17.1% [at 1.95 µM]
CCCN1C[C@H](C)[C@@H](OC)CN(C)C(=O)c2cc(NC(=O)CC)ccc2OC[C@H]1C -10.4% [at 0.5 µM]

Reference: PubChem BioAssay AID1224921 (Broad Institute, 2016)
